Screening data: PubChem BioAssay, National Center for Advancing Translational Sciences (NCATS)
DT40 TDP1 CPT: qHTS for Inhibitors of human tyrosyl-DNA phosphodiesterase 1 (TDP1): qHTS in cells in presence of CPT; chicken DT40 Tdp1-/-;hTDP1 cells + 20 nM CPT, ATP luminescence, 48 h; Potency, µM (highest dose often 46.2 µM), inactives show top-dose activity change, negative = growth inhibition, most hits filed as inhibitors; actives 12% (n = 420,000); AID 686979, 2013; note: potency is the fitted concentration of half-maximal effect; nearly all actives have a fitted effect of over 55% in size
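Chicken DT40 Tdp1-/- cells stably complemented with human TDP1 were seeded at 400 cells/well in medium containing 20 nM camptothecin, exposed to pin-transferred compounds, and grown at 37 °C for at least 48 hr. Viability was read as ATP luminescence.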
HT1080-NT tox: qHTS for induction of synthetic lethality in tumor cells producing 2HG: qHTS for the HT-1080-NT fibrosarcoma cell line; Potency, µM (doses to about 46.1 µM), for the others: top-dose activity, negative = less viability, most hits filed as cytotoxic; HT-1080-NT fibrosarcoma viability, CellTiter-Glo ATP luminescence, 48 h; AID 686970, 2013; actives 1.6% (n = 360,000);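 note: NT is the 2HG producing partner of a matched IDH1 knockdown line; potency is the fitted concentration of half-maximal effect; 0% = DMSO-treated cells and -100% = media-only wells without cells; nearly all actives have a fitted effect of over 55% in size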
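Fibrosarcoma NT cells, 750 per well in 5% FBS RPMI, were exposed to compound for 48 hours. Viability: CellTiter-Glo luminescence.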
IL-1B inflam inh: qHTS for Inhibitors of Inflammasome Signaling: IL-1-beta AlphaLISA Primary Screen. activity change, % at 57.5 µM. THP-1 LPS/ATP IL-1B secretion, AlphaLISA, 16 h; active compounds read low. actives 4.7% (n = 360,000). AID 743279, 2014; in the data active = activity change below about -50%; inconclusive = mostly about -30% to -49%
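THP-1 cells pretreated 1 hr with compounds (up to 57.5 uM final), then stimulated with LPS (250 ng/mL final) plus ATP (1.25 mM final); secreted IL-1B measured by AlphaLISA after 16 hr, decreased signal indicating inhibition.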
DT40 TDP1 no CPT: qHTS for Inhibitors of human tyrosyl-DNA phosphodiesterase 1 (TDP1): qHTS in cells in absence of CPT; DT40 Tdp1-/- hTDP1 cells, no CPT, ATP luminescence, 48 h; Potency, µM (titrated, usually from 46.2 µM), for inactives: at the top dose activity change, negative = growth inhibition, most hits filed as inhibitors; actives 15% (n = 420,000); AID 686978, 2013; note: potency is the fitted concentration of half-maximal effect; nearly all actives have a fitted effect of over 55% in size
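Chicken DT40 Tdp1-/- cells complemented with human TDP1, screened without camptothecin (DMSO vehicle only), 400 cells/well. Compounds pin-transferred, cells incubated at 37 °C for at least 48 hr. Growth read as ATP-dependent luminescence (CellTiter-Glo, 30 min at RT).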
ELG1 DNA repair: qHTS screen for small molecules that inhibit ELG1-dependent DNA repair in human embryonic kidney (HEK293T) cells expressing luciferase-tagged ELG1 | HEK293T ELG1-luciferase reporter, luminescence, 16 h; DNA damage induced by 5-fluorouridine | Potency, µM (titrated, usually from 46.1 µM), for inactives: at the top dose activity change, negative = inhibition, usual class: inhibitors | actives 2.3% (n = 330,000) | AID 504467, 2011; note: potency is the fitted concentration of half-maximal effect; nearly all actives have a fitted effect of over 55% in size
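Overnight (16 hr) co-exposure of 2,000 cells/well to 5-fluorouridine and compound at 37 °C preceded detection. Luciferase was quantified via ONE-Glo luminescence; loss of signal denotes inhibition.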
HT1080 IDH1KD tx: qHTS for induction of synthetic lethality in tumor cells producing 2HG: qHTS for the HT-1080-IDH1KD cell line | HT-1080 IDH1 knockdown viability, ATP luminescence, 48 h | Potency, µM (series often up to 46.1 µM), inactives show at the top dose activity, negative = toxicity, usual class: cytotoxic | actives 2% (n = 360,000) | AID 686971, 2013;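 note: potency is the fitted concentration of half-maximal effect; 0% = DMSO wells and -100% = cell-free medium wells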
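Cytotoxicity counter-line: IDH1KD HT-1080, 48 h, CellTiter-Glo. Curves classed by r2, magnitude and activity.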
* marks the source's active call; other numbers are inactive results. Compounds with a hit are over-represented: about 19% of the library has one in this group of screens. Unless noted, calls come from the whole dose curve; as a rule, active = well fitted curve in the direction sought with a large enough effect; inconclusive = small, poorly fitted or top-dose-only effect, or another doubt; inactive = no such curve, though single readings can be large; an effect the other way counts as inactive or inconclusive. Unless noted, % is set by controls: 0 for no effect and ±100 for the full control effect.

`O=C(Nc1ccccc1)C1=C[C@@H](C2CCCCC2)C[C@@H](OCCCCO)O1` gave DT40 TDP1 CPT 0.1%, HT1080-NT tox -4.5%, IL-1B inflam inh inconclusive, DT40 TDP1 no CPT -28.3%, ELG1 DNA repair inconclusive and HT1080 IDH1KD tx -4.9%.
O=C(c1cccc(S(=O)(=O)N2CCc3ccccc32)c1)N1CCCC(C(F)(F)F)C1 (configuration not stated) was read as DT40 TDP1 CPT 10.3µM*, HT1080-NT tox -12.5%, IL-1B inflam inh 16.1, DT40 TDP1 no CPT 20.6µM*, ELG1 DNA repair inconclusive and HT1080 IDH1KD tx -4.2%.
COc1ccc2c(CNCc3cccs3)c(C(=O)O)n(Cc3ccccc3)c2c1 was read as DT40 TDP1 CPT -8.6% and DT40 TDP1 no CPT inconclusive.
O=C(CCC(=O)c1ccc(Cl)cc1)OCn1nnc2ccccc2c1=O was read as DT40 TDP1 CPT -17.0%, HT1080-NT tox -0.5%, IL-1B inflam inh -0.2, DT40 TDP1 no CPT 1.7%, ELG1 DNA repair inconclusive and HT1080 IDH1KD tx -2.1%.
COc1cccc(NC(=O)C2CCCC2)c1 was read as DT40 TDP1 CPT -3.6%, HT1080-NT tox 5.2%, IL-1B inflam inh -1.1, DT40 TDP1 no CPT -16.7%, ELG1 DNA repair 16.9% and HT1080 IDH1KD tx 11.5%.
S=c1nc[nH]c2c1ncn2C1CCCO1 (configuration not stated) was read as DT40 TDP1 CPT -20.0%, HT1080-NT tox 4.61µM*, IL-1B inflam inh 4.3, DT40 TDP1 no CPT inconclusive, ELG1 DNA repair -11.2% and HT1080 IDH1KD tx 8.2µM*.
CCOC(=O)c1sc(NC(=S)NC(=O)C2CCCC2)cc1C was read as DT40 TDP1 CPT inconclusive, HT1080-NT tox -16.8%, IL-1B inflam inh -6.0, DT40 TDP1 no CPT 16.4µM*, ELG1 DNA repair 23.8% and HT1080 IDH1KD tx -25.3%.
`Cc1ccc(-c2nnc(SCC(C)C)n2C)cc1` gave DT40 TDP1 CPT inconclusive, HT1080-NT tox 3.3%, IL-1B inflam inh inconclusive, DT40 TDP1 no CPT 20.6µM*, ELG1 DNA repair inconclusive and HT1080 IDH1KD tx -1.8%.
For O=C1OC(c2ccc(F)cc2)CC1CN1CCOCC1 (configuration not stated) the results were DT40 TDP1 CPT 5.8µM*, HT1080-NT tox inconclusive, IL-1B inflam inh -11.3, DT40 TDP1 no CPT 10.3µM* and HT1080 IDH1KD tx 16.4µM*.
Nc1nc(SCC(=O)N2N=C(c3ccc(Cl)cc3)CC2c2ccco2)n[nH]1 (configuration not stated) was read as DT40 TDP1 CPT inconclusive, HT1080-NT tox -14.1%, IL-1B inflam inh -12.8, DT40 TDP1 no CPT -6.6%, ELG1 DNA repair inconclusive and HT1080 IDH1KD tx -23.6%.
`C=CCOc1ccc(/C=C2/C(=O)ON=C2C)cc1OC` gave DT40 TDP1 CPT inconclusive, HT1080-NT tox inconclusive, IL-1B inflam inh -97.1*, DT40 TDP1 no CPT inconclusive, ELG1 DNA repair 15.3% and HT1080 IDH1KD tx -9.2%.
COC(=O)c1cc2sc(Cl)cc2n1CC(=O)Nc1cc(C)cc(C)c1 was read as DT40 TDP1 CPT 20.6µM* and DT40 TDP1 no CPT inconclusive.
`COc1ccc(NC(=S)N/N=C/c2cccn2Cc2ccccc2F)cc1` gave DT40 TDP1 CPT 14.3%, HT1080-NT tox inconclusive, IL-1B inflam inh 40.1, DT40 TDP1 no CPT inconclusive, ELG1 DNA repair 5.1% and HT1080 IDH1KD tx inconclusive.
Screening Cc1ccc(C(=O)N(C)c2ccc(OCC(=O)N3c4ccc(C)cc4C4CN(C)CCC43)cc2)cc1 (configuration not stated) returned DT40 TDP1 CPT inconclusive, HT1080-NT tox -2.6%, IL-1B inflam inh -59.5*, DT40 TDP1 no CPT inconclusive, ELG1 DNA repair inconclusive and HT1080 IDH1KD tx -13.2%.
O=C(CCc1nnc2n(Cc3ccc(F)cc3)c(=O)c3ccccc3n12)NCCN1CCOCC1 was read as DT40 TDP1 CPT -29.5%, HT1080-NT tox -3.4%, IL-1B inflam inh -13.5, DT40 TDP1 no CPT -7.4%, ELG1 DNA repair 9.1% and HT1080 IDH1KD tx -3.4%.
Screening CC(C)Cn1c(N)c(C(=O)COC(=O)c2c(O)c(Cl)cc(Cl)c2Cl)c(=O)n(C)c1=O returned DT40 TDP1 CPT 5.4%, HT1080-NT tox 0.0%, IL-1B inflam inh 0.0, DT40 TDP1 no CPT 17.7%, ELG1 DNA repair -30.2% and HT1080 IDH1KD tx -0.6%.
For CC(C)(C)c1ccc(S(=O)(=O)Nc2noc3ccccc23)cc1 the results were DT40 TDP1 CPT -22.3%, HT1080-NT tox -4.6%, IL-1B inflam inh 11.3, DT40 TDP1 no CPT -18.9%, ELG1 DNA repair -10.2% and HT1080 IDH1KD tx 0.6%.
Screening COc1ccccc1NC(=O)CN(c1ccccc1)S(=O)(=O)c1ccccc1 returned DT40 TDP1 CPT -19.9%, HT1080-NT tox -2.2%, IL-1B inflam inh 0.0, DT40 TDP1 no CPT -23.9%, ELG1 DNA repair -5.3% and HT1080 IDH1KD tx -16.1%.
Screening Cc1nc(OCc2ccccc2)c2ccccc2n1 returned DT40 TDP1 CPT inconclusive, HT1080-NT tox -10.0%, IL-1B inflam inh 19.3, DT40 TDP1 no CPT inconclusive, ELG1 DNA repair -13.5% and HT1080 IDH1KD tx -16.1%.
For CC(=O)Nc1ccc(-c2ccnc3c2CC(C)(C(=O)Nc2ccc(Cl)c(C(F)(F)F)c2)O3)cc1 (configuration not stated) the results were DT40 TDP1 CPT 14.6µM*, HT1080-NT tox inconclusive, IL-1B inflam inh -20.6, DT40 TDP1 no CPT 23.1µM* and HT1080 IDH1KD tx 16.4µM*.
Screening O=C(O)c1ccc(/C=N/N2CCN(C3c4ccccc4-c4ccccc43)CC2)cc1 returned DT40 TDP1 CPT -15.3%, HT1080-NT tox 4.9%, IL-1B inflam inh -14.7, DT40 TDP1 no CPT 4.0%, ELG1 DNA repair -3.8% and HT1080 IDH1KD tx 2.3%.
CCOc1ccc(C(C(=O)NCC2CCCO2)N(C(=O)c2snc(C(N)=O)c2N)c2ccccc2F)cc1 (configuration not stated) was read as DT40 TDP1 CPT 20.6µM*, HT1080-NT tox 3.2%, IL-1B inflam inh -71.9*, DT40 TDP1 no CPT inconclusive, ELG1 DNA repair inconclusive and HT1080 IDH1KD tx -6.0%.
For Oc1ccc(/C=N/N2CCN(C3c4ccccc4-c4ccccc43)CC2)cc1O the results were DT40 TDP1 CPT 8.2µM*, HT1080-NT tox -27.9%, IL-1B inflam inh inconclusive, DT40 TDP1 no CPT 10.3µM*, ELG1 DNA repair -8.3% and HT1080 IDH1KD tx inconclusive.
